# Assay results published in ChEMBL document CHEMBL3433997, “St. Jude Leishmania screening dataset” (2016).
# Assays:
# Assay type in all cases: functional
# [1] = biological target: Solute carrier family 2, facilitated glucose transporter member 1 (Homo sapiens) (UniProt P11166); assay: ST_JUDE_LEISH: Cytotoxicity at 2uM final concentration against transgenic Leishmania Mexicana promastigotes LmGLUT1 that are glucose transport deficient and complemented with the human glucose transporter GLUT1. Activity is measured by DNA content using SYBR green in vitro
# [2] = biological target: Hexose transporter 1 (Plasmodium falciparum) (UniProt O97467); assay: ST_JUDE_LEISH: Cytotoxicity at 2uM final concentration against transgenic Leishmania Mexicana promastigotes LmPfHT that are glucose transport deficient and complemented with the Plasmodium falciparum hexose transporter. Activity is measured by DNA content using SYBR green in vitro
# [3] = biological target: Glucose transporter (Leishmania mexicana) (UniProt O61059); assay: ST_JUDE_LEISH: Cytotoxicity at 2uM final concentration against transgenic Leishmania Mexicana promastigotes LmGT2 that are glucose transport deficient and complemented with the L. Mexicana glucose transporter 2. Activity is measured by DNA content using SYBR green in vitro
# Chain of Solute carrier family 2, facilitated glucose transporter member 1 (Homo sapiens) (P11166 whole entry): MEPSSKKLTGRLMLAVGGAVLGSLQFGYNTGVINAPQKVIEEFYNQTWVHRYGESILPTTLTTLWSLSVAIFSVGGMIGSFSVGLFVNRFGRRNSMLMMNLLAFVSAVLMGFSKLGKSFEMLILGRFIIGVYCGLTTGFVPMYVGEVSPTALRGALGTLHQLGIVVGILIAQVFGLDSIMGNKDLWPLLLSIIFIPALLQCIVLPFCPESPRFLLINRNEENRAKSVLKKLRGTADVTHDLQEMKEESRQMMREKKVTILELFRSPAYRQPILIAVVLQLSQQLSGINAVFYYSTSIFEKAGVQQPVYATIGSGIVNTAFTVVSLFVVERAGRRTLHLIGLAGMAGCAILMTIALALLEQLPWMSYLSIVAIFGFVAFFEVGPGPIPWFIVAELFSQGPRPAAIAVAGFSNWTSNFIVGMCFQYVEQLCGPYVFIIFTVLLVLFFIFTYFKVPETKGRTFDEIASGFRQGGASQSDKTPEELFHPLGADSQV
SMILES,inhibition [1] [%],inhibition [2] [%],inhibition [3] [%]
c1cc(CNC2CCN(CC3CCCCC3)CC2)cc(-n2ccnc2)c1,-0.57,-0.48,1.45
CCOC(=O)c1c(NC(NC(=O)c2ccc(C(C)(C)C)cc2)C(Cl)(Cl)Cl)sc2c1CCCC2 (stereo unspecified),10.5,8.72,9.68
CNC(=O)c1cncc(/C=C/c2ccccc2S(N)(=O)=O)c1,-0.22,4.59,-0.59
COc1ccc(-c2cnc3ccc(NCCCO)nn23)cc1OC,-0.63,0.58,1.14
O=C(Nc1ccc(Cl)cc1)Nc1ccc(-c2csc(-c3nc4ccccc4[nH]3)c2)cc1,0.59,1.1,0.83
O=C(Cc1n[nH]c(=O)c2ccccc12)Nc1cccc(C(=O)Nc2cccc(C(F)(F)F)c2)c1,3.52,4.12,2.16
CN1CCC(NCc2cccc(-c3cccc(S(=O)(=O)NCc4ccccc4)c3)c2)CC1,4.86,-2.65,2.47
Cn1c(N=C2NC3(c4ccccn4)NC(=Nc4nc5ccccc5n4C)NC3(c3ccccn3)N2)nc2ccccc21 (stereo unspecified),1.54,2.5,0.64
Cc1[nH]c(C)c(-c2ccc(Oc3ccc(Cl)cc3)cc2)c(=O)c1Br,-0.61,0.25,-0.13
CCCC1N=C(N)N=C(N)N1c1ccc(Cl)cc1 (stereo unspecified),2,2.02,2.31
CN(C)CCCn1cncc1-c1ccc2ncnc(Nc3ccc4c(cnn4Cc4ccccc4)c3)c2c1,1.25,1.38,1.35
CN(c1ncc(-c2cccc(CNCc3ccccc3O)c2)cn1)C1CCCCC1,-1.25,-0.2,0.12
NC1=NC(Cc2ccccc2)N(c2ccc(Cl)cc2)C(N)=N1 (stereo unspecified),8.89,6.99,5.89
C#CCOc1ccccc1CN1CCC(N2CCc3cc(NC(=O)c4cc(C)on4)ccc32)C1 (stereo unspecified),2.61,1.64,4.74
Cc1ccccc1C1CCN(C2CCC(NC(=O)/C=C/c3cccc(Cl)c3F)CC2)CC1 (stereo unspecified),3.45,1.79,1.85
Oc1c(C=Nn2cnnc2)sc2ccccc12,-0.72,5.61,11.2
Nc1nc2c(ncn2COC(COCc2ccccc2)COCc2ccccc2)c(=O)[nH]1.Nc1nc2ncn(COC(COCc3ccccc3)COCc3ccccc3)c2c(=O)[nH]1,-0.7,-2,-0.45
O=S(=O)(NCCN1CCCC1)c1ccc(-c2ccc(CNC3Cc4ccccc4C3)cc2)cc1,2.13,0.85,-2.78
c1ccc2c(CNCCCCCCNCc3c(OCC4CC4)ccc4ccccc34)c(OCC3CC3)ccc2c1,51.5,69.8,37.4
CC1(C)NC(N)=NC(=N)N1OCc1nc(N)nc(Nc2ccccc2)n1,5.43,5.4,5.9
Cc1cc2c(cc1C(F)(F)F)N(C(=O)Nc1cnc(OCCN(C)C)c(C(F)(F)F)c1)CC2,7.92,6.97,6.3
CC(C)C1=NC(=O)c2cc([N+](=O)[O-])ccc2CN1,1.78,1.79,2.11
COc1cc(NC(=O)c2nn(CCCN3CCC(N4CCCC4)CC3)cc2-c2ccc(Cl)c(Cl)c2)cc(OC)c1OC,1.76,2.09,1.96
CCN(CC)CCNc1ccnc2c3ccccc3n(C)c12,-1.54,0.22,-0.19

SMILES,inhibition [1] [%],inhibition [2] [%],inhibition [3] [%]
CCC(C)CN1C(=O)C(c2ccccc2)(c2ccccc2)N=C1N (stereo unspecified),2.09,2.72,2.04
O=C(N[C@@H](Cc1ccccc1)C(=O)NCc1cccc2ccccc12)c1ccc(O)c(-c2ccc(Cl)c(Cl)c2)c1,0.35,2.09,0.79
C=CCn1c(=N)n(CC(O)c2ccc(Cl)c(Cl)c2)c2ccccc21 (stereo unspecified),2.79,3.84,0.9
Nc1nc(N)c2c(ccc3c2ccn3Cc2cccc(F)c2)n1,102,104,99.8
Oc1ccc(CN2CCC(NCc3cccc(C(F)(F)F)c3)CC2)cc1,11.3,13.7,13.7
O=C(Nc1ccc2nc3n(c(=O)c2c1)CCCCC3)C(=O)N1CCC(Cc2ccccc2)CC1,-0.67,0.77,-0.44
Cc1cccc2nc(-c3ccc(-c4ccc(NC(=O)NCc5ccc(F)cc5)cc4)cc3)[nH]c12,0.56,0.89,0.63
NC(=O)c1ccsc1NC(=O)CNC(c1ccccc1)c1ccc(Cl)cc1 (stereo unspecified),6.13,2.82,1.74
N#Cc1cccc(Nc2nccc(NCC(O)c3cccc(C(F)(F)F)c3)n2)c1 (stereo unspecified),4.68,3.25,-3.38
CN(C)Cc1ccc(-c2ccc3c(Nc4ccc(Oc5ccccn5)cc4)ccnc3c2)o1,0.08,4.31,2.19
COC(=O)c1cccc(CNCc2cccc(-c3cccc(-c4nc5ccccc5[nH]4)c3)c2)c1,1.94,3.05,2.93
O=c1c2ccc(Sc3ccccn3)cc2n(-c2ccccc2)c2cc(Sc3ccccn3)ccc12,1.05,0.77,2.64
O=C(O)CCCN1CCCC(=C(c2ccccc2)c2ccccc2)C1,3.04,3.64,4.81
O=C(Nc1cccc(C(F)(F)F)c1)NC1CCN(c2ccnc3cc(Cl)ccc23)C1 (stereo unspecified),-0.97,-2.13,0.93
N#Cc1ccc(-c2ccc(C(=O)NCCCCN3CCC(c4cc(Br)c5c(c4O)CCCC5)CC3)cc2)cc1,0.25,0.94,-0.42
COc1ccc2nccc([C@@H](O)CN3CCC(NCc4cc5ccccc5nc4O)CC3)c2c1,1.8,1.94,2
CC(C)CNCc1ccc(-c2cccc(-c3nc4ccccc4[nH]3)c2)cc1,1.31,9.2,0.1
COc1ccc(CCn2c(=N)c(C(=O)NCc3cccnc3)cc3c(=O)n4ccccc4nc32)cc1,11.7,10.9,7.6
CC(C)NCc1ccc(-c2cccc(NC(=O)c3ccc(C#N)cc3)c2)cc1,6.75,4.9,7.32
CN1CCC(C(=O)N(Cc2ccc(-c3ccc(CNCCc4ccc(S(C)(=O)=O)cc4)cn3)cc2)C2CCN(Cc3ccccc3)CC2)CC1,3.07,2.62,5.75
O=C(Nc1cccc(CN2CCCN(Cc3ccc4c(c3)OCO4)CC2)c1)c1ccc2ccccc2c1,1.49,1.31,-7.63
CCN(CC)CCCNc1nccc(N(C)c2ccc(NC(=O)Nc3cc(C(F)(F)F)ccc3F)cc2)n1,11.7,9.93,11.9
CN1CCN(C(C(=O)NCc2cc(Cl)cc(Cl)c2)c2ccc(NC(=O)Nc3ccccc3)cc2)CC1 (stereo unspecified),2.24,1.94,1.21
CC(C)(C)c1cc(C(=O)Nc2ccc(C(=N)N)cc2)c(O)c(C(C)(C)C)c1,-0.84,3.05,1.59

SMILES,inhibition [1] [%],inhibition [2] [%],inhibition [3] [%]
O=C(Cc1c[nH]cn1)Nc1cccc(-c2cccc(-c3nc4cc(C(F)(F)F)ccc4[nH]3)c2)c1,9.44,12.1,10.4
Cc1noc(C)c1-c1ccc2c(Nc3cccc4c3-c3ccccc3C4=O)c(C(=O)NCc3ccccc3I)cnc2c1,3.15,2.33,6.11
OC1CCC(Nc2ccc3ncc(-c4ccc(Cl)cc4)n3n2)CC1 (stereo unspecified),8.13,3.98,4.08
CC(=O)Nc1ccc(S(=O)(=O)Nc2ccc(Nc3nc(C)cc(N4CCCCC4)n3)cc2)cc1,5.51,5.79,5.54
O=C(NCC1CC1)C1CCN(C(c2ccccc2)c2nc3ccccc3s2)CC1 (stereo unspecified),-0.89,-1.39,-4.85
CCCCCCn1c2c(c(=N)c3c1CCC3)CCCC2,78.2,77.5,66.2
N=c1ccn(CC(=NO)c2ccc(Cl)c(Cl)c2)cc1,0.09,2.8,0.32
N=C(N)c1cccc(OCCCOc2cccc(NC(=O)Nc3ccc([N+](=O)[O-])cc3)c2)c1,4.46,3.16,2.32
COc1cc2cc(Cc3cnc(N)nc3N)ccc2c(OC)c1OC,0.96,-0.27,1.56
Fc1cccc(Nc2nc(NCc3ccc(Cl)c(Cl)c3)nc(Nc3cccc(F)c3)n2)c1,11.7,13.6,7.17
Cc1ccc(C)c(NC(=O)Nc2ccc(Nc3nc(C)cc(N4CCOCC4)n3)cc2)c1,1.4,0.2,-5.61
O=c1cc(NCCCNCc2[nH]c3cc(Cl)ccc3c2Cl)[nH]c2ccccc12,5.19,3.33,4.15
O=C(NC1CCN(Cc2cccc(C(F)(F)F)c2)CC1)c1ccc(-c2cccc(Cl)c2)s1,3.3,2.49,5.19
O=C(Cc1ccsc1)NCC(c1ccccc1Cl)c1c[nH]c2ccccc12 (stereo unspecified),6.27,5.24,4.67
Cc1cc(OCCCN2CCN(CCN3CCOCC3)CC2)ccc1NC(=O)COc1ccc(Cl)cc1C(=O)c1cc(Cl)cc(C#N)c1,2.6,0.79,2.48
Cc1cccc(C(=O)Nc2ccnc(N(C)CCCN(C)Cc3cccc(O)c3)c2)c1,-1.6,1.08,-0.23
COc1ccc(C(=O)Nc2ccc(-c3ccc([N+](=O)[O-])cc3)cc2)cc1CCCN(C)C,2.83,3.93,2.45
OCCCCCCNc1nc(NCc2ccccc2-c2ccc(C(F)(F)F)cc2)nc(N2CCNCC2)n1,1.31,-1.2,0.81
CS(=O)(=O)CCNCc1cccc(-c2ccc3c(Nc4ccc(Oc5ccccc5)cc4)ccnc3c2)c1,0.35,-0.06,1.33
CCCCC(O)c1cc(O)c2c(c1)OC(C)(C)CC2C1=CCN(Cc2ccc3ccccc3c2)CC1 (stereo unspecified),-0.53,1.5,0.64
CC(C)c1ccc(NC(=O)c2cccc(CN3CCCN(Cc4cccc(O)c4)CC3)c2)cc1,15.4,12,7.67
COc1ccc(CNCCCCCCNCCc2ccc(Cl)cc2)cc1OC,1.25,1.81,3.24
COc1ccc(CNCC(C)(C)c2nc(-c3ccc(Cl)c(O)c3)c(-c3ccncc3)[nH]2)cc1,0.93,0.9,-2.74
Cc1c(Cl)ccc2sc(N3CCN(C(=O)c4ccc([N+](=O)[O-])o4)CC3)nc12,71.9,57.6,30
